Assay results taken from article PMC4336329 (PLoS ONE, 2015).
Hit rate of the full screen: of about 310,000 compounds, about 14,000 (4.5%) showed an effect of 50% or more. Effects have a minus sign here. The list comes from a sample in which strong results are over-represented; it also holds similar structures and randomly drawn compounds.

Biological target: human ether-à-go-go-related gene (hERG) potassium channel (human, UniProt Q12809)
Assay: primary screen, population patch clamp on CHO cells stably expressing hERG; higher = less effect of the substance
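Note: peak tail current of the secondary pulse compared with the same well before compound.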

Chain of human ether-à-go-go-related gene (hERG) potassium channel (Q12809 whole entry, looked up): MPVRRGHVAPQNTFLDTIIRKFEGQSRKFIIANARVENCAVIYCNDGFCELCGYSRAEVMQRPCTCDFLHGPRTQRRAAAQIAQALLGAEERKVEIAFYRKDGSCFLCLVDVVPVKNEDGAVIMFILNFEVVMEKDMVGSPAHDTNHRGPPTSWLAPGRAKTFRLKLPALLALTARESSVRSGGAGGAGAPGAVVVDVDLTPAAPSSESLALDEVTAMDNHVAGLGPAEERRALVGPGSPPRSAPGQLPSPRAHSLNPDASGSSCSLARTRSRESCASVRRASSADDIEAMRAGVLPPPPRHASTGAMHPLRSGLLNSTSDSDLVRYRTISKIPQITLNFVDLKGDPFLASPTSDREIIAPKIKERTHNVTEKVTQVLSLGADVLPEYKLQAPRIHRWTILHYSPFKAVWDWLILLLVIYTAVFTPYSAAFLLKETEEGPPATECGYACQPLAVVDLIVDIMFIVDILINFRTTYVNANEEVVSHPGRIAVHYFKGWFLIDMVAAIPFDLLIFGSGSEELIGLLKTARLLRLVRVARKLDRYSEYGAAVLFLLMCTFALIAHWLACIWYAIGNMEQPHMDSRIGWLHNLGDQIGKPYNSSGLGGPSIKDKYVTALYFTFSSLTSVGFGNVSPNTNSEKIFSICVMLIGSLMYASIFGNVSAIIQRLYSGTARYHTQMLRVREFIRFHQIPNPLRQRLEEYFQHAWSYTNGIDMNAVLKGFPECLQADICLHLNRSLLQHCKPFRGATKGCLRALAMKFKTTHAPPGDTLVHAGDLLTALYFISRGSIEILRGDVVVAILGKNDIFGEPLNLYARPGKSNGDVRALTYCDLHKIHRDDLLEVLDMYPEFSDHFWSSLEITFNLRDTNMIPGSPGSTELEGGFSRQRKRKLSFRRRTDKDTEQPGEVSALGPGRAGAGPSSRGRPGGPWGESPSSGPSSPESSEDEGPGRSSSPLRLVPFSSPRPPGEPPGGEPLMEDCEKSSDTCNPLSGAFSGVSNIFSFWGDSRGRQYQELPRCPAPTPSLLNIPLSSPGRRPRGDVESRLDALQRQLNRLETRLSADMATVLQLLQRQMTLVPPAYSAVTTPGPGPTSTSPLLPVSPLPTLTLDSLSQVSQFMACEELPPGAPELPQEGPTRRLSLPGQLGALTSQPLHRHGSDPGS

Row | SMILES | hERG current change (%, negative = inhibition) at 10uM
1 | CCCCCn1c(CN2CCN(c3cccc(Cl)c3)CC2)nc2c1c(=O)[nH]c(=O)n2C | -63.3%
2 | O=C(NCCN1CCCCC1)Nc1ccc(F)cc1 | -13.1%
3 | CC(=O)NS(=O)(=O)c1cccnc1Nc1ccc(Cl)c(Cl)c1 | 16.1%
4 | O=C(C1CC1)N1CCc2cc(Br)cc(S(=O)(=O)N3CCCCCC3)c21 | -16.5%
5 | CCOC(=O)CSc1nc2ccccc2c(=O)n1CC1CCCO1 (centres unmarked) | -6.58%
6 | COCCN1CN(S(=O)(=O)c2ccccc2)c2nc3ccccc3nc21 | -16.7%
7 | CCNC(=O)CSc1nc(-c2ccccc2)cs1 | -4.81%
8 | CC(=O)c1ccccc1OCCCCN1CCCCC1.O=C(O)C(=O)O | -59.5%
9 | Cc1ccc(C(=O)NNC(=O)/C=C\C(=O)O)cc1 | 6.41%
10 | COc1cccc(N2CCN(C(=O)C3CCC(=O)N(C4CCCCCC4)C3)CC2)c1 (centres unmarked) | -32.8%
11 | COc1ccc(/C(C)=N/NC(=O)c2cc(-c3cccnc3)nc3ccccc23)cc1 | 10.6%
12 | C#CCOCCOCCOCCNc1nc(N2CCN(C(=O)Cn3cc(CC(C)O)nn3)CC2)nc(N2CCN(C(=O)Cn3cc(CC(C)O)nn3)CC2)n1 (centres unmarked) | -7.58%
13 | CC(C)(C)C(=O)OCc1nc(-c2ccc(Cl)cc2)cs1 | 7.41%
14 | Cc1ccc(S(=O)(=O)N2CCCCC2)cc1NC(=O)CSc1nncn1-c1ccccc1 | -35.2%
15 | Clc1ccc(-c2cc(C3CCNCC3)[nH]n2)cc1 | -3.21%
16 | O=c1cc(-c2ccccc2)[nH]n2cnnc12 | 12.6%
17 | CN(Cc1nc2ccccc2[nH]1)C(=O)C1CCC(=O)N(CCc2cccc(F)c2)C1 (centres unmarked) | 4.23%
18 | O=C(c1ccc(OC2CCN(CCO)CC2)cc1)N1CCCC1 | 18.1%
19 | COC(=O)c1cn(Cc2cccnc2)c(=O)c2ccccc12 | 3.15%
20 | Cl.O=C(Nc1ccccc1)OCC(CN1CCCCC1)OC(=O)Nc1ccccc1 (centres unmarked) | -60.1%
21 | COc1ccc(OC)c(S(=O)(=O)NCc2ccccn2)c1 | 11.9%
22 | S=c1[nH]c2cnccc2n1Cc1ccccc1 | 12.4%
23 | O=c1[nH]c(SCc2ccc(Cl)cc2)nc2ccccc12 | 3.49%
24 | CCn1cc(CN2CCC(n3nccc3NC(=O)CCOc3ccccc3)CC2)cn1 | -12.9%

Row | SMILES | hERG current change (%, negative = inhibition) at 10uM
25 | Cc1ccc2c(C(=O)CN3CCC(C(N)=O)CC3)c(C)[nH]c2c1 | 5.21%
26 | Cn1c(=O)c2ccccc2n(Cc2ccccc2Cl)c1=O | 0.661%
27 | COc1cc2c(c(O)c1OC)C(=O)C(OC)CCC2 (centres unmarked) | -3.32%
28 | O=C(O)C1CCCCC1C(=O)Nc1nc(-c2ccc(Cl)s2)cs1 (centres unmarked) | 13.7%
29 | Cc1[nH]n(-c2ccccc2)c(=O)c1/C=N/n1c(C)nc2ccccc2c1=O | 11.8%
30 | Nc1c2c(nc3sc4c(c13)CCCCC4)CCCCC2 | -25.9%
31 | O=C(Cn1cc(C(=O)C2CC2)c2ccccc21)Nc1ccc(F)cc1 | -20.5%
32 | O=C(c1ccco1)N1CCc2ccccc21 | -3.68%
33 | CCOC(=O)C1(Cc2ccccc2)CCN(Cc2cccc(OC)c2O)CC1 | -69.6%
34 | COc1ccc(CN2C3CCC2CC(NC(=O)c2cc(OC)c(OC)c(OC)c2)C3)cc1 (centres unmarked) | -31.6%
35 | CN(/N=C/c1ccccc1O)C(=S)c1ccccc1 | -3.8%
36 | CCOC(=O)C1(CCc2ccccc2)CCN(C(=O)Cc2nonc2C)CC1 | -21.4%
37 | Cc1ccc(NC(=O)c2ccc(OCC3CCCO3)cc2)c(C)c1 (centres unmarked) | -9.65%
38 | Cn1c(SCC(N)=O)nnc1C1CCN(S(=O)(=O)c2ccccc2C(F)(F)F)CC1 | 13.3%
39 | CC(C)NC(=O)C1CCN(C2CCN(C(=O)c3cc4c(s3)CCCCC4)CC2)CC1 | -51.8%
40 | COCCOC(=O)c1c(N)n(Cc2ccco2)c2nc3ccccc3nc12 | -56.7%
41 | COC(=O)c1ccccc1NC(=O)C1CCN(S(C)(=O)=O)CC1 | 1.04%
42 | Cc1ccccc1C(=O)N1CCC(C(=O)N2CCCc3ccccc32)CC1 | -1.08%
43 | Cc1c(CN(C)C(=O)c2nn(C)cc2[N+](=O)[O-])cnn1C | 8.63%
44 | Cc1c(CNCCCc2ccccc2)c(C(=O)O)c(C)n1Cc1ccccc1 | 4.03%
45 | Cc1ccc(Nc2nc(N)nc(CSc3ncccn3)n2)cc1 | -18.7%
46 | COc1ccc(-c2ccc(=O)n(CC(=O)Nc3nnc(C(C)C)s3)n2)cc1OC | 11.9%
47 | O=C(NO)c1ccccc1C(F)(F)F | 15.4%
48 | O=C(c1ccc(F)cc1)C1CCN(Cc2cn[nH]c2-c2ccc(F)cc2)CC1 | -75.2%

Row | SMILES | hERG current change (%, negative = inhibition) at 10uM
49 | CCOC(=O)N1CCC(n2c(SCC(=O)N3CCCC3)nc3ccccc3c2=O)CC1 | -20.9%
50 | N#C/C(=N\[O-])c1nc(-c2ccccc2)cs1.[K+] | -8.69%
51 | CCOCCn1c(=O)c2c(nc3n2CC(C)CN3CCc2ccccc2)n(C)c1=O (centres unmarked) | -71.5%
52 | Cn1c(CNc2ccccn2)c(C#N)c2ccccc21 | -6.94%
53 | Cc1cc(NC(=O)C2CC(=O)N(c3ccccc3Cl)C2)no1 (centres unmarked) | 14.6%
54 | COc1ccc(/C=N/NC(=O)CNc2ccc(Br)cc2)c(C(=O)O)c1OC | 13.9%
55 | Cc1cc(=O)oc2ccc(OCC(=O)N(Cc3ccc(F)cc3)Cc3ccco3)cc12 | -58.8%
56 | N=c1c2c(-c3ccccc3)c(-c3ccccc3)n(Cc3ccccc3)c2ncn1CCO | -37.6%
57 | COC(=O)c1ccccc1NC(=O)C1CCN(C(=O)N2CCOc3ccccc32)CC1 | -59.6%
58 | S=C(NCCSCc1c(Cl)cccc1Cl)Nc1ccccc1 | -3.31%
59 | O=C(O)CC(CC(=O)Nc1ccc2ccccc2n1)c1ccccc1 (centres unmarked) | 9.58%
60 | CC(C)(C)c1ccc(OCCOCCn2cnc3ccccc3c2=O)cc1 | -36.8%
61 | O=C(c1cc(COc2ccc(F)cc2Cl)on1)N1CCN(C2CCCC2)CC1 | -61.4%
62 | O=C(CSc1nnc(Cc2ccccc2)o1)N1CCOCC1 | 0.161%
63 | COc1ccccc1C(=O)Nc1ccccc1C(=O)NC1CCCCC1 | -1.19%
64 | N=c1oc2ccccc2cc1C(=O)Nc1ccc(F)cc1 | 16.5%
65 | COCCN(CC1CCCN(C2Cc3ccccc3C2)C1)C(=O)CCSC (centres unmarked) | -45.8%
66 | COc1cc(C)c(NC(=S)Nc2ccc(Cl)c(Cl)c2)cc1OC | 5.06%
67 | CC1(c2ccccc2)NC(=O)N(CC(=O)Nc2ccccc2C(=O)NC2CC2)C1=O (centres unmarked) | -22.5%
68 | CCOC(=O)C1CCCN(C2=NC(=O)/C(=C/c3ccc(OC)cc3)S2)C1 (centres unmarked) | -20.1%
69 | Cc1ccc(C)c(N(C)S(=O)(=O)c2cccc3nsnc23)c1 | -18.4%
70 | Cc1[nH]c2ccccc2c1/C=N/NC(=O)c1cccc(S(=O)(=O)Nc2cccc(C(F)(F)F)c2)c1 | 18.6%
71 | Cc1ccc(-c2cnc(NCc3cc4c(cc3[N+](=O)[O-])OCO4)n2C)cc1C | -48.6%
72 | Cn1c(-c2ccc3c(c2)OCO3)cnc1NCc1ccccc1.O=C(O)C(=O)O | -60%

Row | SMILES | hERG current change (%, negative = inhibition) at 10uM
73 | CCCCC1=CC2=CC(=O)C(C)(OC(=O)CC)C(=O)C2=CN1c1ccc(OC)cc1 (centres unmarked) | -13%
74 | Cc1noc(C)c1S(=O)(=O)Nc1ccc(C(C)C)cc1 | -17.6%
75 | O=C(Nc1cnn(Cc2ccc(F)cc2)c1)C(c1ccccc1)c1ccccc1 | -30.1%
76 | Cc1ccc(C2(c3noc(CN4CCC(c5ccncc5)CC4)n3)CCCC2)cc1 | -55.5%
77 | COc1ccc2[nH]cc(C(=O)CN3CCCCC3)c2c1 | -8.72%
78 | Cc1ccc(C(=O)N2CCN(c3ccccc3)CC2)cc1NC(=O)c1ccco1 | -45.7%
79 | CCOC(=O)Nc1nc(-c2ccc(Cl)cc2Cl)cs1 | 11.7%
80 | CCCCCCCCNC(=O)c1cccnc1SCC(=O)Nc1ccccc1OC | 2.4%
81 | CCCn1c2c(c(=N)c3c1CCC3)CCCC2.I | 6.05%
82 | O=C(COc1ccccc1)NCc1ccccc1 | 4.64%
83 | Cn1cnc(S(=O)(=O)N2CCN(c3ccccc3)CC2)c1 | 17.3%
84 | COc1ccccc1NCC(=O)n1nc(C)cc1C | 29.8%
85 | Cc1ccccc1-c1noc(N)c1C#N | 0.198%
86 | Cc1ccc(C)c2[nH]c(=O)c(CCNC(=O)C(C)(C)C)cc12 | 8.5%
87 | COc1cccc(CSc2nnnn2-c2ccc(O)cc2)c1 | -18.5%
88 | Cc1cc2nc(C)n(CCCNC(=O)Nc3ccc(F)cc3)c2cc1C | -49.9%
89 | COc1ccc(/C=C(/NC(=O)/C=C/c2ccccc2)C(=O)N2CCOCC2)cc1 | -71.2%
90 | Cc1cccc(NC2=C(NC(=O)c3ccccc3)C(=O)c3ccccc3C2=O)c1 | -19.4%
91 | Cc1nn(C)c(C(=O)N/N=C/c2cc3c(cc2Br)OCO3)c1Br | 11.2%
92 | Cc1c(CC(=O)N2C[C@H]3C[C@@H](C2)c2cccc(=O)n2C3)c(=O)oc2cc3occ(C(C)(C)C)c3cc12 | -73.4%
93 | CCn1c(N2CCN(C(=O)/C=C/c3ccccc3)CC2)nc2ccccc21 | -80.8%
94 | O=C(CN1C(=O)NC2(CCCC2)C1=O)N1CCN(S(=O)(=O)c2ccccc2F)CC1 | 22.3%
95 | Cc1cc(C)cc(N(CC(=O)N2CCC(C)CC2)S(=O)(=O)c2ccccc2)c1 | -70.3%
